In ChEMBL document CHEMBL4513216, “Probing the Open Global Health Chemical Diversity Library for Multistage-Active Starting Points for Next-Generation Antimalarials” (ACS Infect Dis, 2020):
Screen size: about 68,000 compounds; about 2,700 (4%) showed an effect of 50% or more. The list comes from a sample in which strong results are over-represented; it also holds similar structures and randomly drawn compounds.

tested on: Plasmodium berghei; test: Screen against P. berghei liver stage (PbLuc), transformed with Luciferase, at 2uM; type: functional, HepG2; settings: tested at 2 uM

| Structure (SMILES) | INHIBITION |
| --- | --- |
| COCCN1C[C@@H]2[C@@H](OC)CCN(C(=O)Cc3ccccc3)[C@@H]2C1 | 55.44% |
| Cc1cnc(C)c(Oc2ccc(CN3CCCC3)cc2Cl)n1 | -9.5% |
| CCc1nc(CCNC(=O)NC2CCSCC2)cs1 | 50.32% |
| Cc1ccc2nc(C)c(C)c(C(=O)NCCCn3cnnc3)c2c1 | 10.78% |
| CN1CCC(N(C)C(=O)CSc2ccc(F)c(F)c2)C1=O (stereo not drawn) | -15.11% |
| COC(=O)c1ccc(CN2CCC(c3n[nH]c(C)n3)CC2)s1 | -54.89% |
| COc1ccc(CCC(=O)NCCN2CCC(c3cccs3)CC2)cc1 | 11.78% |
| CCN1CCOC(CNCc2cccc(OCc3ccccn3)c2)C1 (stereo not drawn) | 3.06% |
| CC(C)CCN(C)Cn1ncc2cn(-c3ccccc3)nc2c1=O | 19.45% |
| CC(C)NC(=O)NCCCc1cccc(F)c1 | 78.96% |
| COC(=O)C1CCCN1C(=O)c1ccc(Cl)cc1F (stereo not drawn) | -8.14% |
| CC(=O)N1N=C(c2ccccc2)OC1C(=O)NCCc1ccc(C)cc1 (stereo not drawn) | 34.18% |
| Cc1cc(C(=O)N2CCOC[C@H](Oc3cccnc3)C2)c(C(F)(F)F)o1 | 19.42% |
| Cc1cccc(CN2CCC(C3Nc4ccccc4S(=O)(=O)N3)CC2)n1 (stereo not drawn) | 7.38% |
| CN(C)c1cc(CNCc2cccc3c2OCCO3)ccn1 | -15.64% |
| CCN(Cc1ccoc1)C(=O)C1CN(C(=O)OC(C)(C)C)C1 | 52.03% |
| Fc1cccc(Nc2nc(N3CCCC3)nc3c2CNCC3)c1 | 32.67% |
| Cc1ccc(-c2cc(CNC(=O)N3CCC(N(C)C)CC3)on2)cc1 | 23.24% |
| O=C([C@H]1CC[C@@H]2[C@@H](CCN2Cc2nccs2)O1)N1CCOCC1 | 77.07% |
| CC(C)(N)c1cn(C2CCN(C(=O)CCC3CCCCC3)CC2)nn1 | 20.08% |
| COCc1cc(N(CC(F)F)C2CC2)n2ncnc2n1 | 3.59% |
| CCN(Cc1ccc2c(c1)OCCO2)C(=O)NCc1cc[nH]n1 | 21.31% |
| CCS(=O)(=O)c1ccc2oc([C@H]3CCN(Cc4ccccc4)C3)nc2c1 | 55.66% |
| Cn1cc(CN2CC[C@@H]3[C@@H](CCC(=O)N3CCc3c[nH]cn3)C2)cn1 | -21.16% |
| COc1ccc(C)cc1CN1CCN(Cc2nccn2C)CC1 | 50.61% |
| CCOC(=O)CN1C(=O)CN(S(C)(=O)=O)CCC(OC)c2ccccc21 (stereo not drawn) | 12.44% |
| Cn1cc(-c2ncc3c(c2C(=O)O)CCN(Cc2ccco2)C3)cn1 | 2.26% |
| Cn1cccc1C(=O)N1CCCN(CCCc2ccccc2)CC1 | -25.8% |
